Assay outcomes (PubChem)
TDP1 cell CPT – DT40-hTDP1 cell growth loss with CPT; chicken DT40 Tdp1-/-;hTDP1 cells + 20 nM CPT, ATP luminescence, 48 h; Potency, µM (doses to about 46.2 µM), most hits filed as inhibitors; 12% of 420,000 active; note: nearly all actives have a fitted effect of over 55% in size
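Chicken DT40 Tdp1-/- cells complemented with human TDP1, 400 cells/well, exposed to compounds plus 20 nM camptothecin for at least 48 h at 37 C; viability read as ATP content by CellTiter-Glo luminescence.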
HT1080 IDH1KD tx – toxicity to HT-1080 IDH1 knockdown cells (counter line); AID 686971; Potency, µM (titrated, usually from 46.1 µM), usual class: cytotoxic; HT-1080 IDH1 knockdown viability, ATP luminescence, 48 h; 2% of 360,000 active
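CellTiter-Glo luminescence after 48 h compound exposure at 37 degrees C of IDH1-knockdown HT-1080 cells in 5% FBS RPMI. %Activity scaled between DMSO wells and cell-free media wells, with curves fitted and assigned curve classes.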
HT1080NT lethal – kills 2HG-producing HT-1080-NT fibrosarcoma cells | HT-1080-NT fibrosarcoma viability, CellTiter-Glo ATP luminescence, 48 h | Potency, µM (series often up to 46.1 µM), usual class: cytotoxic | 1.6% of 360,000 active;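 note: NT is the 2HG producing partner of a matched IDH1 knockdown line; nearly all actives have a fitted effect of over 55% in size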
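Toxicity toward the 2HG-producing NT line was scored as %Activity, normalised to DMSO and no-cell wells, from CellTiter-Glo luminescence after 48 hours' treatment.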
IL1B secr inh – inflammasome signaling inhibition, IL-1 beta readout; THP-1 LPS/ATP IL-1B secretion, AlphaLISA, 16 h; hits give low values; activity change, % at 57.5 µM; 4.7% of 360,000 active; AID 743279; in the data active = activity change below about -50%; inconclusive = mostly about -30% to -49%
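Secreted IL-1B measured by AlphaLISA bead assay after 16 h compound exposure of THP-1 cells; compounds (final up to 57.5 uM) added 1 h before LPS (250 ng/mL) and ATP (1.25 mM) stimulation; lower signal means less secretion.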
DT40 TDP1 no CPT – qHTS for Inhibitors of human tyrosyl-DNA phosphodiesterase 1 (TDP1): qHTS in cells in absence of CPT. DT40 Tdp1-/- hTDP1 cells, no CPT, ATP luminescence, 48 h. Potency, µM (highest dose often 46.2 µM), hits mostly inhibitors. 15% of 420,000 active. AID 686978, 2013; note: nearly all actives have a fitted effect of over 55% in size
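Readout: luminescence from CellTiter-Glo after 30 min in the dark at RT. Cells: DT40 Tdp1-/- with stable hTDP1, 400/well. Exposure: compounds alone, ≥48 hr, 37 °C.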
Hits are given with their value; ! = a repeat was not active. Rows were chosen to be rich in hits. Some 19% of all compounds tested hit in one or more screens of this group. Unless noted, calls come from the whole dose curve; as a rule, active = well fitted curve in the direction sought with a large enough effect; inconclusive = small, poorly fitted or top-dose-only effect, or another doubt; inactive = no such curve, though single readings can be large; an effect the other way counts as inactive or inconclusive.

For O=C(Cc1ccccc1)NCCc1csc2nc(-c3ccc(Cl)cc3)nn12 the results were TDP1 cell CPT 11.6µM and DT40 TDP1 no CPT 9.2µM.
COCCN1Cc2cc3cc(C)ccc3nc2SC1=Nc1ccc(OC)cc1 was read as TDP1 cell CPT inconclusive, HT1080 IDH1KD tx inactive, HT1080NT lethal inactive, IL1B secr inh -53 and DT40 TDP1 no CPT inconclusive.
For CC(C)NC(=O)CCN1C(=O)c2ccccc2Sc2ncccc21 the results were TDP1 cell CPT inactive, HT1080 IDH1KD tx inactive, HT1080NT lethal inactive, IL1B secr inh inactive and DT40 TDP1 no CPT inactive.
COc1ccc(N2CCN(c3cc(C(=O)NC4CCCCC4)ncn3)CC2)cc1OC was read as TDP1 cell CPT inconclusive, HT1080 IDH1KD tx inactive, HT1080NT lethal inactive, IL1B secr inh inactive and DT40 TDP1 no CPT inconclusive.
`CCN1C(=O)c2ccccc2S(=O)c2ccc(C(=O)N3CCN(c4ccccc4)CC3)cc21` (configuration not stated) gave TDP1 cell CPT inconclusive and DT40 TDP1 no CPT 18.4µM.
Screening C=CCNc1oc(-c2cccs2)nc1S(=O)(=O)c1ccccc1 returned TDP1 cell CPT inactive, HT1080 IDH1KD tx inactive, HT1080NT lethal inactive, IL1B secr inh inactive and DT40 TDP1 no CPT inactive.
`Cc1ccc(Oc2nc3ccccn3c(=O)c2/C=C(\C#N)C(=O)Nc2c(C)n(C)n(-c3ccccc3)c2=O)cc1` gave TDP1 cell CPT inactive, HT1080 IDH1KD tx inactive, HT1080NT lethal inactive, IL1B secr inh -60.6 and DT40 TDP1 no CPT inconclusive.
`O=C(Cc1ccccc1)c1c[nH]c(C(=O)NCCCN2CCOCC2)c1` gave TDP1 cell CPT inactive, HT1080 IDH1KD tx inactive, HT1080NT lethal inactive, IL1B secr inh inactive and DT40 TDP1 no CPT inactive.
For CC(C(=O)c1ccc(-c2ccccc2)cc1)[n+]1ccccc1 (configuration not stated) the results were TDP1 cell CPT 2.6µM, HT1080 IDH1KD tx inconclusive, HT1080NT lethal inactive, IL1B secr inh inactive and DT40 TDP1 no CPT 2.1µM.
`CCc1ccc(CNC(=O)C2CCN(C(=O)N3CC(CC)Oc4ccc(C)cc43)CC2)cc1` (configuration not stated) gave TDP1 cell CPT 20.6µM and DT40 TDP1 no CPT 20.6µM.
`Cc1ccc(C(=O)N/N=C(\CC(C)C)c2ccccc2)cc1` gave TDP1 cell CPT inconclusive, HT1080 IDH1KD tx inactive, HT1080NT lethal inactive, IL1B secr inh inactive and DT40 TDP1 no CPT 21µM.
Screening O=C(CN1C(=O)c2ccccc2C1=O)Nc1cccc(O)c1 returned TDP1 cell CPT inactive, HT1080 IDH1KD tx inactive, HT1080NT lethal inactive, IL1B secr inh inactive and DT40 TDP1 no CPT inactive.
Screening CC1CCCN(C(=O)c2ccc([N+](=O)[O-])o2)C1 (configuration not stated) returned TDP1 cell CPT inconclusive, HT1080 IDH1KD tx inactive, HT1080NT lethal inactive, IL1B secr inh inactive and DT40 TDP1 no CPT inactive.
`c1ccc(-c2nc(-c3ccncc3)no2)cc1` gave TDP1 cell CPT inactive, HT1080 IDH1KD tx inactive, HT1080NT lethal inactive, IL1B secr inh inactive and DT40 TDP1 no CPT inactive.
`CC(C)n1cc(CN2CCC(C(=O)Nc3ccc(Oc4ccccc4F)cc3)CC2)cn1` gave TDP1 cell CPT inconclusive, HT1080 IDH1KD tx 21µM, HT1080NT lethal inconclusive, IL1B secr inh inactive and DT40 TDP1 no CPT inconclusive.
`COc1ccc(NS(=O)(=O)c2cccc(C(=O)NNC(=O)c3ccc(NC(C)=O)cc3)c2)cc1` gave TDP1 cell CPT inactive, HT1080 IDH1KD tx inactive, HT1080NT lethal inactive, IL1B secr inh inactive and DT40 TDP1 no CPT inactive.
For COc1ccc(C(=O)/C=C/c2ccccc2)cc1 the results were TDP1 cell CPT inconclusive and DT40 TDP1 no CPT 23.1µM.
`c1ccc2cnccc2c1` gave TDP1 cell CPT inactive and DT40 TDP1 no CPT inactive.
For COc1ccc(S(=O)(=O)/N=C2/NC(=O)/C(=C/c3ccco3)S2)cc1 the results were TDP1 cell CPT inactive, HT1080 IDH1KD tx inactive, HT1080NT lethal inactive, IL1B secr inh inactive and DT40 TDP1 no CPT inactive.
CCOC(=O)c1c(C)[nH]c(C(=O)OCC(=O)NCCc2ccc(OCC)c(OCC)c2)c1C was read as TDP1 cell CPT 6.51µM, HT1080 IDH1KD tx inconclusive, HT1080NT lethal inactive, IL1B secr inh inactive and DT40 TDP1 no CPT 5.17µM.
Cc1nn(C(C)C(=O)NCc2ccccc2F)c(=O)c2nn(-c3ccccc3)c(C)c12 (configuration not stated) was read as TDP1 cell CPT inactive, HT1080 IDH1KD tx inactive, HT1080NT lethal inactive, IL1B secr inh inactive and DT40 TDP1 no CPT inactive.
For CN(C)CCCNc1nccc(N2CCN(C)CC2)n1 the results were TDP1 cell CPT inactive and DT40 TDP1 no CPT inactive.
Screening COc1ccc(S(=O)(=O)N2CCN(c3nn(C)c(=O)n(C)c3=O)CC2)cc1 returned TDP1 cell CPT inconclusive, HT1080 IDH1KD tx inactive, HT1080NT lethal inactive, IL1B secr inh inactive and DT40 TDP1 no CPT 16µM.
Screening COc1ccc(COCC(O)CN2CCC(C(N)=O)CC2)cc1OC (configuration not stated) returned TDP1 cell CPT inactive, HT1080 IDH1KD tx inactive, HT1080NT lethal inactive, IL1B secr inh inactive and DT40 TDP1 no CPT inactive.
`CN(C)CCNc1oc(COc2ccc(Cl)cc2)nc1C#N` gave TDP1 cell CPT inactive, HT1080 IDH1KD tx inactive, HT1080NT lethal inactive, IL1B secr inh inconclusive and DT40 TDP1 no CPT inactive.
For O=C(c1nc[nH]c1C(=O)N1CCN(c2ccccc2)CC1)N1CCN(c2ccccc2)CC1 the results were TDP1 cell CPT 13µM, HT1080 IDH1KD tx inactive, HT1080NT lethal inactive, IL1B secr inh inactive and DT40 TDP1 no CPT inactive.
CN(C)S(=O)(=O)c1ccc(C(=O)N2CCC(c3nc4ccccc4o3)CC2)cc1 was read as TDP1 cell CPT inactive, HT1080 IDH1KD tx inactive, HT1080NT lethal inactive, IL1B secr inh inactive and DT40 TDP1 no CPT inconclusive.
Screening Cn1c(=O)c([N+](=O)[O-])c(Cl)c2ccccc21 returned TDP1 cell CPT 2.6µM, HT1080 IDH1KD tx 5.8µM, HT1080NT lethal 5.8µM, IL1B secr inh -101 and DT40 TDP1 no CPT 4.6µM.
Screening C=C1C(=O)[C@]23C[C@H]1CCC2[C@@]1(C)C(C[C@@H]3O)[C@](C)(C(=O)OC)CC[C@@H]1OC(C)=O (some centres not stated) returned TDP1 cell CPT 0.82µM, HT1080 IDH1KD tx 1.2µM, HT1080NT lethal 2.6µM, IL1B secr inh -116 and DT40 TDP1 no CPT 0.92µM.
`CC(=O)Nc1nc(C)c(-c2csc(Nc3ccccn3)n2)s1` gave TDP1 cell CPT 10.3µM, HT1080 IDH1KD tx inconclusive, HT1080NT lethal inactive, IL1B secr inh -78.9! and DT40 TDP1 no CPT 13µM.
